According to PubChem BioAssay (NCATS):
Where “and” joins values, the source holds several entries; their conditions need not be identical. Identical values can stand only once. Results filed as inconclusive are left out. Calls of active or inactive are those of the source. Calls follow the shape of the dose curve; as a rule, active = well fitted curve in the direction sought with a large enough effect; inconclusive = small, poorly fitted or top-dose-only effect, or another doubt; inactive = no such curve, though single readings can be large; an effect the other way counts as inactive or inconclusive.

Tests used:
[1] = molecular target: Cellular tumor antigen p53 (Homo sapiens) (UniProt P04637); assay: Primary qHTS for small molecule compounds that upregulate eGFP-tagged delta133p53alpha (in N-terminal) cells. (AID 2060322); conditions: NCI-H358 eGFP-delta133p53alpha fluorescence, 24 h; activation: active compounds read high;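 also: cells pre-induced with doxycycline then dosed without doxycycline; series mostly up to about 56 µM; 0% = DMSO vehicle and 100% = reference activator; nearly all actives have a fitted effect of over 75% in size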
Cellular tumor antigen p53 (Homo sapiens), sequence (P04637 whole entry, looked up): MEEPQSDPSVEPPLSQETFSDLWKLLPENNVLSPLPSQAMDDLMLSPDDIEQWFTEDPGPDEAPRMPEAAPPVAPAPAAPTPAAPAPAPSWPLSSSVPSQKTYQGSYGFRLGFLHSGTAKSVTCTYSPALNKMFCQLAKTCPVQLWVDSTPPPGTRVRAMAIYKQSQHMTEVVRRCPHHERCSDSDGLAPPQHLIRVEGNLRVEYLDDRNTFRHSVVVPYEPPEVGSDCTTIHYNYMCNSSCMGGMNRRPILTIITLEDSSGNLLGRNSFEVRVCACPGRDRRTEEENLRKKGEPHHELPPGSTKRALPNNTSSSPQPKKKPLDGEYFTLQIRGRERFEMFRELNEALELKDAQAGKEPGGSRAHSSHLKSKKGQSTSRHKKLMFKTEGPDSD
Outline: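 NCI-H358 cells pre-induced 24 h with 10 ng/ml doxycycline for eGFP-delta133p53alpha, plated dox-free and exposed 24 h at 37C to titrated compounds. Fixed, Hoechst-stained; gated GFP peak intensity by laser scanning cytometry, normalized to DMSO (0%) and 57.5 uM 5-azacytidine (100%).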

[2] = molecular target: Aldehyde dehydrogenase, mitochondrial (Homo sapiens) (UniProt P05091); assay: qHTS for Inhibitors of the Aldehyde Dehydrogenase Family (ALDH2) Primary screen (AID 2061308);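 also: plate controls were vehicle for no effect and reference inhibitor for full effect; nearly all actives have a fitted effect of over 55% in size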
[3] = molecular target: Retinaldehyde dehydrogenase 3 (Homo sapiens) (UniProt P47895); assay: qHTS for Inhibitors of the Aldehyde Dehydrogenase Family (ALDH1A3) Primary screen (AID 2061315);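 also: plate controls were DMSO vehicle for no effect and reference inhibitor for full effect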

COc1ccc2c3c1O[C@H]1C[C@@H](O)C=C[C@@]31CCN(C)C2
inactive: activation [1] 27.7% | Potency [2] | Potency [3]

C=C1CC23CC1CCC2C12OC(=O)C(C)(C(O)C(O)C1O)C2C3C(=O)O (stereo not given)
inactive: activation [1] 2.68% | Potency [2] | Potency [3]

COc1c(O[C@@H]2O[C@H](CO)[C@@H](O)[C@H](O)[C@H]2O)c(CCC(=O)O)cc2ccoc12
inactive: activation [1] -7.63% | Potency [2] | Potency [3]

C=C1CC[C@@H]2[C@@](C)(CO[C@@H]3O[C@H](CO)[C@@H](O)[C@H](O)[C@H]3O)[C@H](O)CC[C@@]2(C)[C@@H]1CC/C(C)=C/CO[C@@H]1O[C@H](CO)[C@@H](O)[C@H](O)[C@H]1O
inactive: activation [1] 23.2% | Potency [2] | Potency [3]

CC(=O)NC(Cc1ccccc1)C(=O)O (stereo not given)
inactive: activation [1] 1.67% and 0% | Potency [2] | Potency [3]

O=C(Nc1ccc(N(Cc2ccsc2)C(=O)Cn2nnc3ccccc32)cc1)C1CC1
inactive: activation [1] 11.6% | Potency [2] | Potency [3]

CC(C)c1ccc2c(c1)C(=O)CC1C(C)(C(=O)O)CCCC21C (stereo not given)
inactive: activation [1] 3.57% | Potency [2] | Potency [3]

CCC(C)C1NC(=O)C(Cc2ccccc2)NC(=O)C(CCCCCC(=O)C(O)CO)NC(=O)C2CCCCN2C1=O (stereo not given)
inactive: activation [1] -9.92% | Potency [2] | Potency [3]

COc1cc(C(C)=O)c(OC)c2c1OC(C)(C)C=C2
inactive: activation [1] 6.25% | Potency [2] | Potency [3]

O=C(NC[C@H]1CN(c2ccc(N3CCOCC3=O)cc2)C(=O)O1)c1ccc(Cl)s1
inactive: activation [1] 5.25% | Potency [2] | Potency [3]
